The term AC50 denotes the concentration at which the activity in the assay is half-maximal.

The source made the active and inactive calls. How the source made its calls: active means hit-call score of the fitted dose curve at least 0.9, where 1 is the maximum; inactive means score below 0.9.

Data on three compounds can be found in PubChem BioAssay (EPA / NIEHS).

Assay [1] can be described thus: ATG_CRE_CIS: Attagene CIS-FACTORIAL HepG2 Assay for human cAMP Responsive Element (CRE) binding protein 3 (AID 2282926). The settings on record: HepG2 CRE cis-reporter, Attagene multiplexed mRNA; actives raise or lower the signal. A digest of the protocol:
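Capillary electrophoresis of 6-FAM-labelled, HpaI-digested PCR products quantified reporter transcripts. These came from HepG2 transiently transfected with cis-element reporters and exposed to test chemicals for 24 hours, with DMSO defining baseline activity.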

Assay [2] has as its target CCAAT/enhancer-binding protein beta (Homo sapiens) (UniProt P17676). Briefly: ATG_C_EBP_CIS: Attagene CIS-FACTORIAL HepG2 Assay for human CCAAT/Enhancer Binding Protein (C/EBP) beta (AID 2282927). The settings on record: HepG2 Attagene cis-factorial transcription factor reporter; actives raise or lower the signal. A digest of the protocol: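 Endogenous transcription factor activity in human liver HepG2 cells is inferred from induction of a CEBPB-linked reporter mRNA. Exposure lasts 24 h; activity is fitted in both directions relative to DMSO.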

The nature of assay [3]: ATG_CMV_CIS: Attagene CIS-FACTORIAL HepG2 Assay for human CMV (Internal Marker) (AID 2282928).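 Further: endpoint acts as a background internal control marker rather than a target.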 The settings on record: HepG2 CMV promoter reporter, transcription factor profiling; actives raise or lower the signal. In outline:
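24 h chemical treatment, HepG2 with transient multi-reporter transfection; RNA → oligo(dT) RT → PCR → 6-FAM extension → HpaI digest → CE fluorescence. Bidirectional fit, DMSO negative control.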

A short description of assay [4]: ATG_DR4_LXR_CIS: Attagene CIS-FACTORIAL HepG2 Assay for human Liver X Receptor (LXR), DR4 submotif (AID 2282929). The settings on record: HepG2 Attagene DR4 cis-reporter, mRNA transcription; actives raise or lower the signal. In outline:
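Cells were transfected with multiple reporter transcription units, exposed to chemicals for 24 hours, then lysed for RNA. Reporter mRNA induction was measured by RT-PCR with capillary electrophoresis detection and fitted in both directions relative to DMSO.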

Assay [5] has as its target Aryl hydrocarbon receptor (Homo sapiens) (UniProt P35869). Briefly: ATG_Ahr_CIS: Attagene CIS-FACTORIAL HepG2 Assay for human Aryl Hydrocarbon Receptor (Ahr) (AID 2282930). The settings on record: HepG2 AhR cis-factorial reporter transcription; actives raise or lower the signal. In outline:
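Transient MRTU transfection of HepG2 → 24 h compound exposure → total RNA, oligo(dT) RT → PCR, 6-FAM extension, HpaI cut → CE fluorescence. DMSO = baseline; bidirectional curve fit.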

Assay [6] in a line: ATG_AP_1_CIS: Attagene CIS-FACTORIAL HepG2 Assay for human Activator Protein 1 (AP-1) (AID 2282931). The settings on record: HepG2 Attagene cis-factorial AP-1 reporter mRNA; actives raise or lower the signal. In outline: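 Endogenous transcription-factor activity in human HepG2 liver cells is read through a cis-promoter reporter transcript, sampled 24 h after dosing. Detection uses RT-PCR with capillary electrophoresis; values come from bidirectional fitting relative to DMSO.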

Assay [7] in a line: ATG_AP_2_CIS: Attagene CIS-FACTORIAL HepG2 Assay for human Activator Protein 2 (AP-2) (AID 2282932). The settings on record: HepG2 AP-2 cis-reporter, Attagene transcription factor profiling; actives raise or lower the signal. A digest of the protocol: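 Transiently transfected HepG2 cells are exposed to chemical for 24 h. Reporter transcripts are then measured as fluorescence following RT-PCR and capillary separation, and gain- or loss-of-signal is fitted relative to DMSO.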

The nature of assay [8]: ATG_BRE_CIS: Attagene CIS-FACTORIAL HepG2 Assay for human Bone Morphogenetic Protein (BMP) Response Element (BRE) (AID 2282933). The settings on record: HepG2 BMP response element reporter, Attagene transcription factor profiling; actives raise or lower the signal. A digest of the protocol: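 Fluorescence-labelled reporter cDNA fragments, separated by capillary electrophoresis, gave the signal for this component of a 52-readout multiplex. HepG2 cells were transfected, exposed to chemicals for 24 h, and compared with DMSO using bidirectional fitting.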

In assay [9] the target is Transcription factor E2F1 (Homo sapiens) (UniProt Q01094). Briefly: ATG_E2F_CIS: Attagene CIS-FACTORIAL HepG2 Assay for human E2F Transcription Factor 1 (AID 2282935). The settings on record: HepG2 Attagene cis-reporter, E2F reporter RNA transcripts; actives raise or lower the signal. In outline:
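Fluorescent RT-PCR products, digested with HpaI for 2 h at 37 C, are separated by capillary electrophoresis. Source RNA comes from transfected HepG2 cultures treated for 24 h.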

The nature of assay [10]: ATG_E_Box_CIS: Attagene CIS-FACTORIAL HepG2 Assay for human Enhancer Box (E-box) (AID 2282936). Conditions: HepG2 E-box cis-reporter transcription, actives raise or lower the signal. In outline:
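Fluorescent reporter fragments separated by capillary electrophoresis gave the signal; mRNA came from HepG2 cells transfected with cis-element reporters and treated 24 h. Curves fitted bidirectionally relative to DMSO controls.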

Assay [11] can be described thus: ATG_M_61_CIS: Attagene CIS-FACTORIAL HepG2 Assay for M61 Transcription Factor (Internal Marker) (AID 2282937). The settings on record: HepG2 Attagene CIS-FACTORIAL M61 internal marker reporter; actives raise or lower the signal. A digest of the protocol:
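Cells were transfected with reporter units under cis-regulatory promoters, treated with chemicals for 24 h, then lysed for RNA. Reporter transcripts were quantified by RT-PCR and capillary electrophoresis, and activity was fitted bidirectionally against DMSO.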

The nature of assay [12]: ATG_EGR_CIS: Attagene CIS-FACTORIAL HepG2 Assay for human Early Growth Response 1 (EGR1) (AID 2282938). The settings on record: HepG2 Attagene CIS-FACTORIAL EGR reporter mRNA; actives raise or lower the signal. In outline: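 Endogenous TF activity in HepG2 liver cells was gauged through cis-promoter reporter constructs transiently transfected. After 24 h dosing, reporter mRNA was quantified by RT-PCR and capillary electrophoresis, and curves fitted in both directions versus DMSO.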

Assay [13] in a line: ATG_M_19_CIS: Attagene CIS-FACTORIAL HepG2 Assay for M19 Transcription Factor (Internal Marker) (AID 2282939). The settings on record: HepG2 Attagene CIS-FACTORIAL M19 internal marker reporter; actives raise or lower the signal. In outline:
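HepG2, MRTU transient transfection, 24 h dosing. Total RNA → RT-PCR → 6-FAM primer extension → HpaI digest → CE fluorescence. Bidirectional curve fit, DMSO negative control.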

A short description of assay [14]: ATG_ERE_CIS: Attagene CIS-FACTORIAL HepG2 Assay for Estrogen Response Element (ERE) (AID 2282940). The settings on record: HepG2 ERE cis-reporter, Attagene RNA transcript; actives raise or lower the signal. A digest of the protocol:
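After a 24 h chemical treatment, RNA from reporter-transfected HepG2 cells is reverse-transcribed, PCR-amplified and fluorescently labelled. Fragments separated by capillary electrophoresis give reporter signal; DMSO serves as negative control.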

Assay [15] is described as follows: ATG_Ets_CIS: Attagene CIS-FACTORIAL HepG2 Assay for human Erythroblast Transformation Specific (ETS) (AID 2282941). The settings on record: HepG2 ETS cis-reporter transcription, actives raise or lower the signal. A digest of the protocol:
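Cis-regulated reporter mRNA induction in HepG2 (transient transfection), 24 h exposure, RT-PCR plus capillary electrophoresis detection; DMSO serves as negative control and baseline.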

Assay [16] addresses Hepatocyte nuclear factor 3-beta (Homo sapiens) (UniProt Q9Y261). Briefly: ATG_FoxA2_CIS: Attagene CIS-FACTORIAL HepG2 Assay for human Forkhead box A2 (FOXA2) (AID 2282942). The settings on record: HepG2 cis-reporter transcription factor activity, 24 h; actives raise or lower the signal. A digest of the protocol:
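Endogenous transcription factor activity was read in HepG2 cells carrying transiently transfected cis-promoter reporter units. After 24 h dosing, reporter mRNA was quantified by RT-PCR and capillary electrophoresis, and values fitted bidirectionally versus DMSO.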

Assay [17] in a line: ATG_FoxO_CIS: Attagene CIS-FACTORIAL HepG2 Assay for human Forkhead box O (FoxO) (AID 2282943). The settings on record: HepG2 Attagene cis-reporter, FoxO element, mRNA; actives raise or lower the signal. In outline: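 HepG2, transient MRTU transfection (cis element, endogenous TFs). Dose 24 h. TriZol RNA → oligo(dT) RT → PCR → 6-FAM primer extension → HpaI cut → CE. Gain/loss vs DMSO.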

Assay [18] in a line: ATG_GATA_CIS: Attagene CIS-FACTORIAL HepG2 Assay for human GATA Binding Protein (AID 2282944). Conditions: HepG2 GATA cis-element reporter, Attagene multiplex mRNA; actives raise or lower the signal. In outline: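 Cells: HepG2, transiently transfected with cis-regulated reporter transcription units. Exposure: 24 h. Detection: RT-PCR plus capillary electrophoresis of FAM-labeled fragments. Analysis: bidirectional, DMSO as baseline.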

Assay [19] in a line: ATG_GLI_CIS: Attagene CIS-FACTORIAL HepG2 Assay for human Zinc Finger Protein GLI1 (AID 2282945). Conditions: HepG2, Attagene cis-factorial reporter mRNA, GLI element; actives raise or lower the signal. A digest of the protocol:
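Bidirectional curve fits relative to DMSO, using reporter mRNA levels from RT-PCR plus capillary electrophoresis. Cells were HepG2 transiently carrying cis-regulated reporter constructs, harvested 24 h after dosing.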

In assay [20] the target is Bile acid receptor (Homo sapiens) (UniProt Q96RI1). Nature of the assay: ATG_IR1_CIS: Attagene CIS-FACTORIAL HepG2 Assay for human Nuclear Receptor Subfamily 1 Group H Member 4 (NR1H4), IR1 submotif (AID 2282946). Conditions: IR1 reporter transcription, actives raise or lower the signal. In outline: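 HepG2 cells transiently transfected with multiplexed cis-element reporter units read endogenous transcription factor activity. After 24 h compound exposure, reporter mRNA was quantified by RT-PCR, fluorescent labelling, HpaI digestion and capillary electrophoresis; bidirectional fitting versus DMSO baseline.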
Chain of Bile acid receptor (Homo sapiens) (Q96RI1 whole entry, looked up): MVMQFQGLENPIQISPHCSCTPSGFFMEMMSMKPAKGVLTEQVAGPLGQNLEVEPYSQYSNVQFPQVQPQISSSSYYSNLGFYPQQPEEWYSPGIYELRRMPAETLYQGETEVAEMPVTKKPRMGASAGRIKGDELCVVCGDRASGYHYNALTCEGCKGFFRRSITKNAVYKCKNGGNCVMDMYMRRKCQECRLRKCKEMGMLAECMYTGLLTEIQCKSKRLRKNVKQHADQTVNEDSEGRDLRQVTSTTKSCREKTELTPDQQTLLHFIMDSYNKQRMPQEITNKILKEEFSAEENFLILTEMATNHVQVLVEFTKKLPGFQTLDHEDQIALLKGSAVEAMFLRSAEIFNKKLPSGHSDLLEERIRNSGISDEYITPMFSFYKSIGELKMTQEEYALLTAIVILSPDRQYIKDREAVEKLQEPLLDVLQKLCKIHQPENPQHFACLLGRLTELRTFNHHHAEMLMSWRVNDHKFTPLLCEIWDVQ

Chain of CCAAT/enhancer-binding protein beta (Homo sapiens) (P17676 whole entry, looked up): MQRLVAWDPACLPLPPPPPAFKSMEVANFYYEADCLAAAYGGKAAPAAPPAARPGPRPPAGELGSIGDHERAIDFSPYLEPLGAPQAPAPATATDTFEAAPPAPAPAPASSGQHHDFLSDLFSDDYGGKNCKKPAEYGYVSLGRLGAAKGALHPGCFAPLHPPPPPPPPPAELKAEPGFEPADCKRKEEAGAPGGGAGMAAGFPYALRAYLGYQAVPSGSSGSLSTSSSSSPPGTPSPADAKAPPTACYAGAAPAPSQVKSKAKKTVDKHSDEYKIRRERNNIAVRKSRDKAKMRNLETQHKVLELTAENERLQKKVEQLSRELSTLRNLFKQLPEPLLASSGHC
Chain of Aryl hydrocarbon receptor (Homo sapiens) (P35869 whole entry, looked up): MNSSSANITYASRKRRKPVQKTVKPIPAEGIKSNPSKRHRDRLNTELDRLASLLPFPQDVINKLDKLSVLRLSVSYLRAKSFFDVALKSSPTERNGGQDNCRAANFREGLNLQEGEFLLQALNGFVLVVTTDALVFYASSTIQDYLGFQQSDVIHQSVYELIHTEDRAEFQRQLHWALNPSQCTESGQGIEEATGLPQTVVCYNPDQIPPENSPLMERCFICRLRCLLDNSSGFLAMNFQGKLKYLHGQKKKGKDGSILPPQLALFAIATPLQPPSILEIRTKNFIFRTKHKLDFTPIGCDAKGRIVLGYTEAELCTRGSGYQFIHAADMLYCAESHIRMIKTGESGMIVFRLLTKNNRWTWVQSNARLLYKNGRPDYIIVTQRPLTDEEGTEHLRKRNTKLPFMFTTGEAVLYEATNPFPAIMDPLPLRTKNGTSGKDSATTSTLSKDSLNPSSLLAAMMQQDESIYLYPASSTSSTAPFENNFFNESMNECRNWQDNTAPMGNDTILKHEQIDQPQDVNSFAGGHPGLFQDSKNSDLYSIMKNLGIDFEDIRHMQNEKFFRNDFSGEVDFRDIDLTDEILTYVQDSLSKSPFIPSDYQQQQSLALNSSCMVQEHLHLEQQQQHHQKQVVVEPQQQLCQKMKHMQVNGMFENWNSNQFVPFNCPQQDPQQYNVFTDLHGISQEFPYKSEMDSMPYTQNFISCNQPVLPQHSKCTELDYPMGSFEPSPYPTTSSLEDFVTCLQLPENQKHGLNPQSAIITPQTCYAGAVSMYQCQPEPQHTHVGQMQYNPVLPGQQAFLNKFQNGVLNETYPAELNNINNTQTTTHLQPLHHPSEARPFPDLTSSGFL
Chain of Transcription factor E2F1 (Homo sapiens) (Q01094 whole entry, looked up): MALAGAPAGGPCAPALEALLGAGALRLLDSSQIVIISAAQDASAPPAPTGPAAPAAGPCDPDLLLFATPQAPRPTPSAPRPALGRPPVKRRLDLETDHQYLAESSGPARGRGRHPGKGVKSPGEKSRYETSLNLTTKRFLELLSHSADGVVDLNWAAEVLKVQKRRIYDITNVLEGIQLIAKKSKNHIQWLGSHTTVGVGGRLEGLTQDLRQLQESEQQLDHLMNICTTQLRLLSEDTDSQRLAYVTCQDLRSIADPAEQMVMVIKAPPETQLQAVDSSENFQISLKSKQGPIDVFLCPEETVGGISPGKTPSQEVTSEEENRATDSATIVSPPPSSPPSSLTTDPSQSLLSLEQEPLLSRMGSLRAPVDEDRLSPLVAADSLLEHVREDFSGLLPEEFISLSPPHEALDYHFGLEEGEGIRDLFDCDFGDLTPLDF
Chain of Hepatocyte nuclear factor 3-beta (Homo sapiens) (Q9Y261 whole entry, looked up): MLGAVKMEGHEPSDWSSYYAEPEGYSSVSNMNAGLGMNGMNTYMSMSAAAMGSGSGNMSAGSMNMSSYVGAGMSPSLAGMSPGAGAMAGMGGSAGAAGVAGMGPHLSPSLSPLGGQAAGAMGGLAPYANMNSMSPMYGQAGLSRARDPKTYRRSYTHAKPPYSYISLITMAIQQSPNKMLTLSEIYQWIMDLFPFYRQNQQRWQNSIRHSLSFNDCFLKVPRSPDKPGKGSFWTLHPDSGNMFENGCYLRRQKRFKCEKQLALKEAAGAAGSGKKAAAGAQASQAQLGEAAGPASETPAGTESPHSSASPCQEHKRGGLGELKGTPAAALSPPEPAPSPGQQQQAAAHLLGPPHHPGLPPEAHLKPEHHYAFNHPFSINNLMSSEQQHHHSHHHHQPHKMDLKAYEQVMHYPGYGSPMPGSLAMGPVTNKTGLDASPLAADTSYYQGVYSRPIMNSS

On to `CCC(C)N(C)C(=O)c1cc2ccccc2c(-c2ccccc2Cl)n1` (centres undefined), for which the compound was called inactive in [1], in assay [2], in [5], in [7], in assay [9] and in assay [10]. Besides, the call in assay [11], in [13], in assay [14], in assay [15], in assay [16] and in assay [17] was inactive. Also, the call in assay [18] and in [19] was inactive. The concentration at half-maximal activity (AC50) in assay [3] was 46 µM (active); in assay [4] it was 31.8 µM (active); in assay [6] it was 84.8 µM (active); in assay [8] it was 97.4 µM (active); in assay [12], 62.5 µM (active).

Turning to `CC(C)c1cccc(C(C)C)c1`, the compound was called inactive in assay [1], in [2], in [3], in assay [4], in [5] and in assay [6]. For the same compound, the compound was classed as inactive in assay [7], in [8], in [9], in [10], in assay [11] and in assay [12]. For the same compound, the call in [13], in assay [14], in assay [15], in [16], in assay [17] and in assay [18] was inactive. Further, the call in assay [19] and in assay [20] was inactive.

Turning to `CN(C)C(=O)NC1(c2ccccc2)CCN(CCC[C@]2(c3ccc(Cl)c(Cl)c3)CCCN(C(=O)c3ccccc3)C2)CC1`, the AC50 in assay [1] is 4.22 µM (active); in [2], 5.22 µM (active); in [4], 4.53 µM (active); in assay [6], 2.75 µM (active); in assay [10] it was 4.17 µM (active); in assay [12] it was 2.75 µM (active). Besides, the AC50 in [20] is 4.21 µM (active). Also, the compound was called inactive in [3], in assay [5], in assay [7], in assay [8], in assay [9] and in assay [11]. In addition, the compound was classed as inactive in [13], in [14], in [15], in [16], in [17] and in [18]. Further, in [19], the compound was called inactive.
